Test results from PubChem BioAssay AID1159580 (chemical genetic matrix, 2015).
Hit rate of the full screen: of about 5,500 compounds, about 2,000 (36%) were called active. Inconclusive results (about 18%) are left out. Cut-off read from the data, not from the text of the source: active = normalized growth mostly below about 0.91 (no sharp cut-off); inconclusive = no clear call, values can overlap the other calls; inactive = mostly above about 0.92. Some of the results follow.

Experiment: chemical genetic growth profiling, strain panel (AID 1159580);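 note: tested at 20 µM; growth read once vehicle control cultures reached saturation at 30 °C; 1 = growth at the plate median or of vehicle wells; lower values mean less growth of the strain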
Conditions: S. cerevisiae deletion strains, growth OD

Measured: normalized growth

O=C1c2ccccc2C(=O)c2c(O)c(O)cc(O)c21
active: locus YAL021C, strain ccr4, hits give low values 0.105 | locus YAL026C, strain drs2, hits give low values 0.209 | locus YAL030W, strain snc1, hits give low values 0.471 | locus YBL061C, strain skt5, hits give low values 0.403 | locus YBR009C, strain hhf1, hits give low values 0.415 | locus YBR023C, strain chs3, hits give low values 0.35 | locus YBR171W, strain sec66, hits give low values 0.541 | locus YBR231C, strain swc5, hits give low values 0.228 | locus YBR279W, strain paf1, hits give low values 0.478 | locus YCL011C, strain gbp2, hits give low values 0.436 | locus YCL016C, strain dcc1, hits give low values 0.492 | locus YCL061C, strain MRC1, hits give low values 0.503 | locus YCL069W, strain vba3, hits give low values 0.426 | locus YCR088W, strain abp1, hits give low values 0.548 | locus YDL005C, strain med2, hits give low values 0.114 | locus YDL040C, strain nat1, hits give low values 0.639 | locus YDR001C, strain nth1, hits give low values 0.583 | locus YDR069C, strain doa4, hits give low values 0.22 | locus YDR137W, strain rgp1, hits give low values 0.136 | locus YDR159W, strain sac3, hits give low values 0.475 | locus YDR195W, strain ref2 0.766 | locus YDR297W, strain sur2, hits give low values 0.47 | locus YDR334W, strain swr1, hits give low values 0.206 | locus YDR335W, strain msn5, hits give low values 0.386 | locus YDR392W, strain spt3, hits give low values 0.164 | locus YEL003W, strain gim4, hits give low values 0.392 | locus YEL037C, strain rad23, hits give low values 0.421 | locus YEL061C, strain CIN8 (second series), hits give low values 0.494 | locus YER015W, strain faa2, hits give low values 0.323 | locus YER016W, strain bim1, hits give low values 0.505 | locus YER111C, strain swi4, hits give low values 0.223 | locus YER155C, strain BEM2 (second series), hits give low values 0.248 | locus YFR010W, strain ubp6, hits give low values 0.412 | locus YGL167C, strain pmr1, hits give low values 0.212 | locus YGL173C, strain kem1, hits give low values 0.193 | locus YGL227W, strain vid30, hits give low values 0.627 | locus YGL240W, strain doc1, hits give low values 0.383 | locus YGL253W, strain hxk2, hits give low values 0.262 | locus YHR013C, strain ard1, hits give low values 0.293 | locus YHR027C, strain rpn1, hits give low values 0.268 | locus YHR030C, strain SLT2, hits give low values 0.183 | locus YHR079C, strain IRE1, hits give low values 0.202 | locus YHR142W, strain chs7, hits give low values 0.242 | locus YJL092W, strain hpr5, hits give low values 0.529 | locus YJL095W, strain BCK1 (second series), hits give low values 0.121 | locus YJL095W, strain BCK1, hits give low values 0.192 | locus YJL115W, strain asf1, hits give low values 0.431 | locus YJL129C, strain trk1, hits give low values 0.396 | locus YJL154C, strain vps35, hits give low values 0.489 | locus YJL164C, strain tpk1, hits give low values 0.339 | locus YJL166W, strain qcr8, hits give low values 0.327 | locus YJL187C, strain SWE1, hits give low values 0.434 | locus YJR066W, strain TOR1, hits give low values 0.174 | locus YKL160W, strain elf1, hits give low values 0.507 | locus YKR026C, strain gcn3, hits give low values 0.665 | locus YKR091W, strain srl3, hits give low values 0.648 | locus YLL001W, strain dnm1, hits give low values 0.39 | locus YLL026W, hits give low values 0.444 | locus YLL041C, strain sdh2, hits give low values 0.584 | locus YLR027C, strain aat2, hits give low values 0.435 | locus YLR113W, strain HOG1, hits give low values 0.199 | locus YLR221C, strain rsa3, hits give low values 0.414 | locus YLR258W, strain gsy2, hits give low values 0.455 | locus YLR262C, strain YPT6 (second series), hits give low values 0.141 | locus YLR320W, strain mms22, hits give low values 0.266 | locus YLR342W, strain FKS1, hits give low values 0.443 | locus YLR357W, strain rsc2, hits give low values 0.534 | locus YLR370C, strain arc18, hits give low values 0.293 | locus YLR384C, strain iki3, hits give low values 0.401 | locus YML120C, strain ndi1, hits give low values 0.334 | locus YMR058W, strain fet3, hits give low values 0.33 | locus YMR125W, strain sto1, hits give low values 0.699 | locus YMR129W, hits give low values 0.557 | locus YMR205C, strain PFK2, hits give low values 0.356 | locus YMR231W, strain pep5, hits give low values 0.296 | locus YNL071W, strain lat1, hits give low values 0.306 | locus YNL183C, strain NPR1, hits give low values 0.159 | locus YNL209W, strain ssb2, hits give low values 0.252 | locus YNL248C, strain rpa49, hits give low values 0.336 | locus YNL322C, strain KRE1 (second series), hits give low values 0.424 | locus YNR049C, strain mso1, hits give low values 0.489 | locus YOR001W, strain rrp6, hits give low values 0.446 | locus YOR070C, strain gyp1, hits give low values 0.439 | locus YOR080W, strain dia2, hits give low values 0.435 | locus YOR083W, strain WHI5, hits give low values 0.399 | locus YOR106W, strain vam3, hits give low values 0.193 | locus YOR231W, strain MKK1, hits give low values 0.197 | locus YOR265W, strain rbl2, hits give low values 0.447 | locus YOR270C, strain vph1, hits give low values 0.165 | locus YOR290C, strain snf2, hits give low values 0.282 | locus YPL051W, strain arl3, hits give low values 0.168 | locus YPL078C, strain atp4, hits give low values 0.344 | locus YPL106C, strain sse1, hits give low values 0.491 | locus YPL240C, strain hsp82, hits give low values 0.497 | locus YPL256C, strain CLN2, hits give low values 0.228
